Most compounds without a hit are left out; they make up all but 8.8% or so of the library.
HT1080 IDH1KD tx: qHTS for induction of synthetic lethality in tumor cells producing 2HG: qHTS for the HT-1080-IDH1KD cell line; AID 686971, 2013; 360,000 tested, 2% active; Potency, µM (series often up to 46.1 µM), inactives show at the highest dose activity, negative = toxicity, hits mostly cytotoxic; HT-1080 IDH1 knockdown viability, ATP luminescence, 48 h;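 also: potency is read from the fitted curve at half-maximal effect; 0% = DMSO wells and -100% = cell-free medium wells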
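In this qHTS, HT-1080 cells depleted of IDH1 are exposed for 48 h at 37 °C to compound titrations. Toxicity is scored from CellTiter-Glo luminescence, with DMSO as full viability and medium alone as none.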
HT1080-NT tox: qHTS for induction of synthetic lethality in tumor cells producing 2HG: qHTS for the HT-1080-NT fibrosarcoma cell line | Potency, µM (highest dose often 46.1 µM), for inactives: top-dose activity, negative = less viability, hits mostly cytotoxic | HT-1080-NT fibrosarcoma viability, CellTiter-Glo ATP luminescence, 48 h | AID 686970, 2013 | 360,000 tested, 1.6% active;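 also: NT is the 2HG producing partner of a matched IDH1 knockdown line; potency is read from the fitted curve at half-maximal effect; 0% = DMSO-treated cells and -100% = media-only wells without cells; nearly all actives have a fitted effect of over 55% in size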
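Viability by CellTiter-Glo luminescence after 48 h compound exposure at 37C of HT-1080-NT cells (750/well, RPMI, 5% FBS). % activity scaled between DMSO wells and medium-only wells, then curve-fitted and categorized by curve class.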
KB-V1 MDR tox: qHTS assay for MDR1-selective chemotherapeutics: Primary screen using the drug-selected MDR subline cells KB-V1; KB-V1 MDR cells viability, CellTiter-Glo, 72 h; Potency, µM (top dose mostly 46.1 µM), most hits filed as cytotoxic; 400,000 tested, 3.4% active; AID 1347076, 2019; also: potency is read from the fitted curve at half-maximal effect; nearly all actives have a fitted effect of over 60% in size
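Following 72 h at 37 degrees C with compound, KB-V1 cell viability was read by CellTiter-Glo luminescence, medium being phenol-red-free DMEM plus 10% FBS; concentration-response parameters came from normalized, curve-fitted qHTS data.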
IL-1B inflam inh: qHTS for Inhibitors of Inflammasome Signaling: IL-1-beta AlphaLISA Primary Screen; THP-1 LPS/ATP IL-1B secretion, AlphaLISA, 16 h; hits give low values; activity change, % at 57.5 µM; 360,000 tested, 4.7% active; AID 743279, 2014; in the data active = activity change below about -50%; inconclusive = mostly about -30% to -49%
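THP-1 cells pretreated 1 hr with compounds (up to 57.5 uM final), then stimulated with LPS (250 ng/mL final) plus ATP (1.25 mM final); secreted IL-1B measured by AlphaLISA after 16 hr, decreased signal indicating inhibition.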
KB-3-1 tox: qHTS assay for MDR1-selective chemotherapeutics: Primary screen using the parental adenocarcinoma cell KB-3-1 | KB-3-1 viability, CellTiter-Glo ATP luminescence, 72 h | Potency, µM (top dose mostly 46.1 µM), most hits filed as cytotoxic | 400,000 tested, 1.4% active | AID 1347075, 2019; also: potency is read from the fitted curve at half-maximal effect; nearly all actives have a fitted effect of over 60% in size
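Screening of KB-3-1 cells (DMEM, 10% FBS, phenol-red free) ran from lowest to highest compound concentration; after 72 h at 37 °C viability was read luminescently and curves fitted.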
* marks the source's active call; other numbers are inactive results; i = inactive; ? = inconclusive; / = no result given; ! = not active in a repeat. Unless noted, calls follow the shape of the dose curve; as a rule, active = well fitted curve in the direction sought with a large enough effect; inconclusive = small, poorly fitted or top-dose-only effect, or another doubt; inactive = no such curve, though single readings can be large; an effect the other way counts as inactive or inconclusive. Unless noted, % is scaled to controls: 0 for no effect and ±100 for the full control effect.

SMILES	HT1080 IDH1KD tx	HT1080-NT tox	KB-V1 MDR tox	IL-1B inflam inh	KB-3-1 tox
COc1cc(OC)cc(-c2oc3cccnc3c2C#CCCO)c1	-2%	-2%	i	-64*	i
CCOC(=O)Cn1c(=O)n(C2CCCCC2)c2nc(-c3cccc(F)c3)nc(C(N)=O)c21	/	/	i	/	i
COc1ccc(NC(=O)[C@@H]2CC=C[C@@H]3CCN(Cc4ccc(Cl)c(Cl)c4)C(=O)[C@@H]32)cc1	?	-30%	23µM*!	?	?
Cc1cc(Cl)ccc1Oc1ncc(-c2ccc(Cl)cc2)cn1	-8%	-5%	18µM*	-10	i
Cc1c2ccccc2nc2c(F)c(N(C)C)c(F)c(F)c12	-7%	0%	?	17	i
CCCS(=O)(=O)N1CC(=O)N(c2ccc(Cl)cc2C)C(C)(C(=O)NC2CCCC2)C1 (stereo not drawn)	/	/	i	/	i
CCCc1cc2c(c(NC(C)=O)n1)c(=O)oc1ccccc12	-6%	-6%	13µM*	10	i
CCc1ccccc1NC(=O)c1noc2c1CC(C(C)(C)C)CC2 (stereo not drawn)	/	/	i	/	i
COc1cc2c(cc1OC)C(c1c(Cl)cccc1Cl)=NCC2	?	-29%	?	9	21µM*
CCOC(=O)Cc1csc(N/N=C/c2cccc([N+](=O)[O-])c2)n1	9%	3%	i	3	i
O=C(Cc1ccccc1[N+](=O)[O-])Nc1cccc(S(=O)(=O)NC2=NCCCCC2)c1	-2%	-2%	i	0	i
Nc1nnc(CCS(=O)(=O)c2cc(Cl)ccc2Cl)s1	9%	15%	i	14	i
CC(O)CNc1nc(NCc2ccccc2)c2cnn(C)c2n1 (stereo not drawn)	0%	4%	i	-10	i
Cc1ccc(Oc2c(C(N)=O)cc([N+](=O)[O-])cc2[N+](=O)[O-])cc1	?	?	i	-85*	21µM*
COc1cccc(CNc2ccccc2O)c1OCc1ccccc1F	-19%	-18%	i	-92*	i
CN(C)S(=O)(=O)c1ccc(C(=O)N2CC(=O)Nc3ccc(F)cc3C2c2ccc(F)cc2)cc1 (stereo not drawn)	0%	0%	i	-3	i
CC(C)C[C@H](NC(=O)N1CCn2c1nc1ccccc12)C(=O)NCCc1ccccc1	-20%	-18%	i	-51*	i
Cc1cc(OCCCn2cnc3ccccc3c2=O)ccc1[N+](=O)[O-]	4%	0%	?	-1	i
CC(=O)Cc1nsc(NC(=O)c2ccc(-c3ccc(Cl)c(Cl)c3)o2)n1	0%	6%	i	-3	i
CC1CC(C)C(=O)C(C(CC2CC(=O)NC(=O)C2)OC(=O)CC(=O)c2ccccc2)C1 (stereo not drawn)	?	?	?	3	2.6µM*
COC(=O)c1ccc2nc(-c3ccc(Cl)cc3)c(Cc3ccsc3)n2c1	17%	13%	21µM*	33	?
COc1ccc(Cl)cc1C(=O)OCC(=O)NCCNC(=O)COC(=O)c1cc(Cl)ccc1OC	3%	0%	i	46	i
Cc1[nH]nc(-c2ccc(O)cc2O)c1-c1ccc(Cl)cc1	-29%	1%	i	?	?
CCOc1ccc(CNC(=S)N/N=C/c2ccc(OC)c(OC)c2)cc1	16%	-1%	16µM*	0	i
CC(=O)Cc1nsc(NC(=O)c2ccc(-c3ccc(Cl)cc3Cl)o2)n1	7%	0%	i	18	i
SMILES	HT1080 IDH1KD tx	HT1080-NT tox	KB-V1 MDR tox	IL-1B inflam inh	KB-3-1 tox
NC(=O)c1ccc(NC(=O)COC(=O)c2c3c(nc4ccccc24)/C(=C\c2cccs2)CCC3)cc1	-5%	-11%	i	-5	i
CC1=C(C(=O)N(C)C)CC(CC(=O)NCCN2CCOCC2)C(=O)N1CCCN1CCCC1=O (stereo not drawn)	18%	17%	i	5	i
Cc1c(C(=O)OCC2CCCO2)[nH]c2c1C(=O)CC(c1ccco1)C2 (stereo not drawn)	2.9µM*	?	4.1µM*	-22	3.3µM*
Oc1ccc(C[C@H]2CN([C@@H](Cc3ccccc3)CN3CCCC3CN3C(=S)NC[C@@H]3Cc3ccccc3)C(=S)N2CCc2ccccc2)cc1 (stereo partly drawn)	6%	-7%	?	9	i
O=C(Cn1ncc2ccsc2c1=O)N1CCN(c2ccc(Cl)cc2)CC1	/	/	21µM*	/	?
COC(=O)[C@@](C)(O)C1(C(=O)SC(C)(C)C)CC1	20%	29%	i	16	i
COc1ccc(OC)c(-c2nnc(SCC(=O)N3CCCC3)o2)c1	-4%	1%	i	5	i
COc1ccc(CCNC(=O)c2ccc(CSc3ccc(Cl)cc3)o2)cc1OC	?	?	i	/	/
Cc1cc(C(=O)CN2C(=O)NC3(CCCCC3C)C2=O)c(C)n1Cc1cccs1 (stereo not drawn)	-4%	-4%	23µM*	-6	i
O=C(/C=C/c1ccc2c(c1)OCCCO2)c1ccccc1O	?	?	?	-28	i
c1ccc(Nc2ccnc(Nc3ccccc3)n2)cc1	?	-28%	18µM*	/	?
CCCn1cc(S(=O)(=O)c2ccc(Cl)cc2)c(=O)c2cc(OC)ccc21	-16%	12%	7.3µM*	-17	?
CCCCCCSc1ccc([C@@H]2[C@H]3C(=O)N(C)C(=O)[C@H]3[C@]3(C(=O)OC)CCCCN23)cc1OC	-10%	1%	i	-24	i
O=C1C(Br)=C(c2ccccc2)C(c2ccccc2)=C1c1ccccc1	?	1%	?	-13	6.5µM*
CCc1ccccc1NC(=O)c1ccccc1Sc1ccc([N+](=O)[O-])cc1Cl	?	-9%	i	-55*	i
COc1ccc(S(=O)(=O)N(CCCN2CCCC2=O)Cc2cc3cc(C)c(C)cc3[nH]c2=O)cc1	5%	0%	i	-73*	i
CC(=O)Nc1ccc2c(c1)Cc1cc(N3C(=O)C=CC3=O)ccc1-2	?	-12%	i	-12	?
CN1C(=O)C(O)(CC(=O)/C=C\c2ccc3c(c2)OCO3)c2ccccc21 (stereo not drawn)	?	?	i	-101*	?
COc1ccc(CCN(C(=O)C(F)(F)F)C(C(=O)NC2CCCC2)c2cccs2)cc1 (stereo not drawn)	?	8.9µM*	?	-13	i
C=CC[C@@H](CC(=O)NCCO)C(=O)N[C@@H](COC(=O)[C@@H](CC=C)Cc1ccc(F)cc1)Cc1c[nH]c2ccccc12	-4%	-7%	i	-55*	i
